Compound activity as filed in PubChem.
A selection: hits, their analogues and other compounds. The true share with any hit is near 4.1%.
hcDAF12 agonist – activators of H. contortus DAF-12 nuclear receptor. HEK293 hcDAF-12 lit1-tk-luc reporter, luminescence; 0% DMSO, 100% Δ7-dafachronic acid. activation, % at 6.8 µM. 1.4% of 370,000 active. AID 652067;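 active = activation above the mean of all tested compounds plus 3 SD, cut at about 5.5% in these data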;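 note: 100% = response to 3 µM Δ7-dafachronic acid high control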
DAX1 inh-1 – blocks DAX1 repression of SF-1 activated StAR promoter; 1.1% of 370,000 active; AID 652010; inhibition, % at 6.8 µM; HEK293T StAR-luciferase reporter, SF-1/DAX-1 repression relief;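 active = inhibition above the mean over all tested compounds plus 3 SD, cut at about 3.6% in these data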;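 note: 0% = DAX-1 cells with DMSO and 100% = cells lacking DAX-1 with DMSO; higher inhibition means more luminescence from relief of DAX-1 repression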
DAX1 inh-2 – inhibits human nuclear receptor DAX1; P51843; HEK293 Gal4-DAX1 luciferase reporter, luminescence; inhibition, % at 6.75 µM; 0.99% of 340,000 active; AID 504766;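 active = inhibition above the mean over all tested compounds plus 3 SD, cut at about 4.2% in these data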;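 note: 0% = DAX1-transfected cells with DMSO and 100% = empty-vector control cells with DMSO; inhibition shows as a rise in luminescence from relieved DAX1 repression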
Target sequence (P51843 207-470 limits assumed): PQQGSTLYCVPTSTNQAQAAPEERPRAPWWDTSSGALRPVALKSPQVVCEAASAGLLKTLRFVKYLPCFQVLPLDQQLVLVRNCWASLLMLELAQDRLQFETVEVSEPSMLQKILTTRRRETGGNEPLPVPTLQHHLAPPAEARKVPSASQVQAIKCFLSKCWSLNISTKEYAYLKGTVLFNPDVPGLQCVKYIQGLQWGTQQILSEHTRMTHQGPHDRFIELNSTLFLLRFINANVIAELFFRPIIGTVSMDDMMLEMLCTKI
ssDAF12 agonist – S. stercoralis DAF-12 activation, primary screen | AID 652126 | 1% of 370,000 active | HEK293 ssDAF-12/GRIP1 lit1-tk-luc reporter, luminescence; % of 3 µM dafachronic acid response | activation, % at 6.8 µM;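 active = activation above the mean over all tested compounds plus 3 SD, cut at about 0.9% in these data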;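 note: 0% = DMSO-only wells and 100% = 3 µM delta7-dafachronic acid wells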
hgDAF-12 ag – hgDAF-12 agonism, primary luciferase screen; activation, % at 6.8 µM; HEK293 GAL4-hgDAF12 UAS-luciferase reporter, agonist luminescence; normalized to butyrate control; 1.8% of 370,000 active;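 active = activation above a cutoff set at the mean of all screened compounds plus 3 SD, cut at about 10% in these data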;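 note: 0% = DMSO wells and 100% = sodium butyrate wells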
LXRb hcDAF ctr – activates human LXR-beta, counter-screen for hcDAF-12 agonists; HEK293 Gal4-LXR tk-luc reporter, luminescence, 24 h; normalized: DMSO 0%, positive control 100%; 3,400 tested, under 10 active; activation, % at 6.8 µM; shares compounds with hcDAF12 agonist;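 active = mean percent activation of the reporter above a cutoff set as the average over tested compounds plus their standard deviation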
hcDAF12 ag – hcDAF-12 agonism, confirmation assay; HEK293 hcDAF-12 lit1-tk-luc reporter, luminescence; % of Δ7-dafachronic acid response; 61% of 3,400 active; activation, % at 6.8 µM; AID 743032; shares compounds with hcDAF12 agonist;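 active = mean activation across triplicate tests above the threshold derived from the earlier primary screen, cut at about 5.5% in these data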;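 note: 0% = DMSO only wells and 100% = 3 µM Δ7-dafachronic acid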
hgDAF12 ag – confirmation of H. glycines DAF-12 agonists | shares compounds with hgDAF-12 ag | AID 743050 | activation, % at 6.8 µM | HEK293 GAL4-hgDAF12 luciferase reporter, agonist mode; percent of butyrate response | 80% of 3,300 active;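 active = mean activation over triplicate wells above the hit cutoff derived from the earlier primary screen, cut at about 11% in these data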;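 note: 0% = DMSO low control and 100% = 2 mM sodium butyrate high control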
LXR ag 2 – LXR-beta agonism as DAF-12 counter-screen. shares compounds with hgDAF-12 ag. HEK293 Gal4-LXR luciferase reporter, 24 h. activation, % at 6.8 µM. 3,300 tested, under 10 active. AID 743051;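 active = mean activation of the triplicate above a set limit carried over from the primary screen, none filed active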
An asterisk follows results filed as active; · = not tested or not shown.

SMILES	hcDAF12 agonist	DAX1 inh-1	DAX1 inh-2	ssDAF12 agonist	hgDAF-12 ag	LXRb hcDAF ctr	hcDAF12 ag	hgDAF12 ag	LXR ag 2
Cc1ccc(C2=NNC(C(O)C(O)C(O)C(C)O)S2)cc1 (configuration not stated)	0	1	1	-1	7	·	·	·	·
COc1ccc(C(=O)c2coc3ccc(OC(C)=O)cc23)cc1	7.3*	2	-1	0	14*	2	8.1*	23*	1
Cc1nn(-c2ccccc2)c(N)c1N=Nc1ccccc1	4	1	1	0	10	·	·	·	·
COc1ccc(C=CC(=O)c2c(N)n(C)c(=O)n(C)c2=O)cc1	-1	0	·	-1	3	·	·	·	·
Cc1csc(NC(=O)c2cc3c(s2)CCC3)n1	7.4*	3	-1	1	17*	2	9.0*	18*	1
Cc1ccc(NC(=O)CSCc2ccco2)cc1	8.0*	0	1	1.3*	17*	1	4	13*	0
Clc1ccc(-c2nc3ccccn3c2CN2CCOCC2)cc1	0	0	0	-1	5	·	·	·	·
NS(=O)(=O)c1ccc(N/C=C\C(=O)c2ccc(F)cc2)cc1	6.7*	4.2*	1	0	16*	1	5	13*	1
O=C(Nc1ccc2c(c1)CCC2)c1cccc(F)c1	8.0*	4.4*	1	1	19*	1	5.7*	14*	1
Nc1cc(-c2nc3ncccc3o2)ccc1Cl	12*	3	2	1.4*	14*	1	8.3*	10	0
Cc1cc2nc(-c3ccc[nH]c3=O)[nH]c2cc1C	7.6*	3	-5	1.2*	15*	2	7.9*	12*	1
CC(C)CNS(=O)(=O)CC1NCc2ccccc21 (configuration not stated)	3	-1	·	-1	6	·	·	·	·
O=C(Nc1nc2ccccc2[nH]1)c1cccc(F)c1	13*	2	0	2.3*	17*	2	12*	18*	1
C#CCNC(=O)C[C@H]1C[C@@]2(C(=O)OCC)CCCC3=C2N(CCC3)C1=O	0	-1	·	0	-1	·	·	·	·
Cc1csc(SCC(=O)NC(=O)c2ccccc2)n1	-1	2	1	-1	-1	·	·	·	·
COC(=O)c1cccc(NC(=S)NCc2ccc(F)cc2)c1	1	0	1	-1	2	·	·	·	·
O=C1Nc2ccccc2C(=O)N(c2ccc3c(c2)OCCO3)C1C(=O)NC1CC1 (configuration not stated)	1	1	·	-1	0	·	·	·	·
COc1ccc(N/C=C\C(=O)c2ccc(C)cc2)cc1OC	-1	0	1	-1	1	·	·	·	·
Cc1ccc(-c2nc3ccsc3c(=O)[nH]2)cc1	12*	3.7*	2	1.4*	22*	1	14*	15*	1
Cc1cc(NC(=O)CSc2nc(C(C)C)nc3ccccc23)no1	-2	-1	-1	-1	-3	·	·	·	·
O=[N+]([O-])c1ccccc1/C=C/c1ccc2ccccc2n1	18*	2	7.1*	2.1*	16*	2	12*	20*	1
CSc1ncnc2c1ncn2CCCN1CCN(c2ccccn2)CC1	2	0	0	0	1	·	·	·	·
Cc1ccc(O)c(NC(=O)C2=CC(c3ccco3)=NS(=O)(=O)N2C)c1	0	0	0	-1	0	·	·	·	·
Cc1ccc(NC(=O)c2ccoc2C)cc1C	6.9*	3	0	0	14*	1	5	12*	0
NC(=O)c1c(NC(=O)c2ccco2)sc2c1CCC2	6.7*	2	2	1.1*	14*	1	8.9*	17*	1
c1ccc(Cn2ccc3ccc(-c4ccc5ccn(Cc6ccc(-c7ccccc7)cc6)c5c4)cc32)cc1	2	-1	·	-1	2	·	·	·	·
